The record followed here is PubChem BioAssay.

Each structure is given as a SMILES string. Active and inactive are the calls of the source.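 How the source made its calls, unless noted: active means visual image review flags a hit and inhibition of aggregation exceeds 20%; inconclusive means visual hit but inhibition at or below 20%; inactive means no hit on visual image review.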

The first assay can be described thus: inhibitors of TNFa-induced NFkB p65 translocation, primary screen, imaging, HUVEC, MLSMR starter and 10KST1 sets (AID 438;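 active means inhibition above 20% together with a positive visual image hit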;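 further: compound added about 3h40 before a 20 min TNFalpha stimulation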;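 on inhibition: signal is the nuclear over cytoplasmic p65 intensity ratio per well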). The settings on record: HUVEC TNFa-induced p65 nuclear translocation; cell count: measured here: nuclei count (cytotoxicity indicator), at 2.08 µM; inhibition: at 2 µM, stronger effect = higher value, 0% TNFa-plus-vehicle, 100% no-TNFa wells.
For the compound `CCOC(=O)c1c(C)oc2ccc(O)c(CN3CCCCC3)c12`, the cell count came to 376 and the inhibition (usually the drop in the measured response relative to a control, in per cent) was -0.9% (inactive).

Take `ON=C1/C(=N\O)CC2(C/C1=N/O)OCCO2`: the cell count came out at 408 and the inhibition is 2.2% (inactive).

Take `CC1CCCCN1CCNC(=O)c1ccc2c(=O)n(CCc3ccccc3)c(=O)[nH]c2c1` (stereo not given): the inhibition is 116% (active) and the cell count is 105.

Regarding `COc1nc(OC)nc(N2CCC(NC(=O)C(Cc3ccc(C(C)C)cc3)NC(C)=O)CC2)n1` (stereo not given), the inhibition is -5.5% (inactive) and the cell count stood at 800.

Regarding `O=C(CN1C(=O)c2cccc3cccc1c23)N1CCN(c2ccccc2)CC1`, the cell count came to 512 and the inhibition is -50% (inactive).

Turning to `CCCc1cc(-c2n[nH]c(C)c2-c2ccc(C(=O)OCC)o2)c(O)cc1O`, the inhibition is 2% (inactive) and the cell count came out at 651.

Consider `Cc1ccc(-c2cc(C(=O)NCc3ccc4c(c3)OCO4)no2)cc1`, for which the inhibition is 0.3% (inactive) and the cell count amounted to 382.

Turning to `CCn1c(SCC(=O)Nc2ccc(C(C)=O)cc2)nc2ccccc21`, the cell count stood at 227 and the inhibition is 14.4% (inactive).

For the compound `CCCCNC(=O)CN(C1CCCCC1)S(C)(=O)=O`, the inhibition was 1.2% (inactive) and the cell count turned out to be 422.

On to `C[C@H](NC(=O)OC(C)(C)C)C(=O)NCC1CCC(C(=O)O)CC1` (stereo not given in full), for which the cell count stood at 376 and the inhibition was -1.1% (inactive).

Regarding `c1ccc(-c2cc(-c3nc(-c4ccccn4)no3)c3ccccc3n2)cc1`, the cell count is 469 and the inhibition is 7.6% (inactive).

On to `Cc1cccc(N2CCN(C(=O)Cn3ccc4ccccc4c3=O)CC2)c1C`, for which the inhibition was 11% (inactive) and the cell count is 340.

For `Nc1sccc1C(=O)c1ccccc1`, the inhibition is -5.4% (inactive) and the cell count is 339.

Regarding `COc1ccc(C2=NOC(C(=O)NCc3ccc(F)cc3)C2)cc1OC` (stereo not given), the inhibition was 14.3% (inactive) and the cell count stood at 601.

Consider `c1ccc(-c2cn3c4c(sc3n2)CCCC4)cc1`, for which the cell count amounted to 789 and the inhibition was -4.8% (inactive).

Regarding `COc1ccc(-n2c(COc3ccccc3)nnc2SCc2ccc(C#N)cc2)cc1`, the cell count amounted to 687 and the inhibition was -7.7% (inactive).

With `Cc1ccc(Cn2c(C(=O)NCCCN3CCOCC3)cc3sccc32)cc1`, the cell count stood at 765 and the inhibition is -5.9% (inactive).

In the case of `Cc1ccc(NC(=O)CS(=O)CC(=O)NCC2CCCO2)cc1` (stereo not given), the inhibition was 7.1% (inactive) and the cell count amounted to 515.

Consider `CCN(CC)C(=O)CSc1nc2ccccc2c(=O)n1CCC(=O)NCc1ccc(F)cc1`, for which the inhibition was -6.6% (inactive) and the cell count was 471.

Turning to `COc1ccccc1N1CCN(c2nc3ccccc3nc2C(C#N)C(=O)OC(C)C)CC1` (stereo not given), the cell count is 518 and the inhibition was 1% (inactive).

With `COc1ccc2cc(C#N)c(NC(C)C)nc2c1`, the inhibition is 3.6% (inactive) and the cell count was 481.

Regarding `Cc1nc2ccc(NC(=O)N3CCC(c4ccccc4)C3)cc2nc1C` (stereo not given), the cell count is 551 and the inhibition is 4.3% (inactive).

On to `COc1cc(=O)[nH]c(SCc2c(F)c(F)c(F)c(F)c2F)n1`, for which the inhibition is 2.2% (inactive) and the cell count came to 546.

Consider `CC(=O)Nc1ccc(S(=O)(=O)N(CC(=O)O)Cc2ccccc2)cc1`, for which the cell count was found to be 487 and the inhibition is 6% (inactive).

With `CCOC(=O)c1nnn(-c2nonc2N)c1CN1CCc2ccccc2C1`, the cell count is 200 and the inhibition was -3.9% (inactive).

As to `CCOC(=O)N1CCC(NC(=O)c2ccc3c(c2)N(C)CCS3)CC1`, the inhibition was -0.7% (inactive) and the cell count was found to be 368.

Consider `CCOC(=O)c1c(NCc2ccc3c(c2)OCO3)c2ccccc2[nH]c1=O`, for which the inhibition was -9.9% (inactive) and the cell count is 509.

For `O=S1(=O)Nc2c(ccc3cccnc23)-c2ccccc21`, the inhibition is 77.8% (active) and the cell count was found to be 318.

In the case of `COc1ccc(CCN2C(=O)C3C4C=CC(C4)C3C2=O)cc1OC` (stereo not given), the cell count is 493 and the inhibition was -3.8% (inactive).

For `CC(=O)NCCn1ccc2ccccc21`, the inhibition was 14.1% (inactive) and the cell count stood at 272.

As to `C=CCn1c(=O)[nH]c2cc(C(=O)N3CCN(c4ccc(C(C)=O)cc4)CC3)ccc2c1=O`, the inhibition was -1.8% (inactive) and the cell count came out at 359.

On to `O=C(CSc1nc2ccccc2c(=O)n1CCC(=O)N1CCCCC1)NCc1ccccc1`, for which the cell count worked out at 495 and the inhibition is -7.5% (inactive).

For the compound `COC(=O)C(F)(F)Sc1c(C)[nH]c2ccccc12`, the cell count came to 699 and the inhibition is -2.1% (inactive).

As to `COCCN(C(=O)Cn1nnc2ccccc21)C(C(=O)NC1CCCC1)c1cc(OC)ccc1OC` (stereo not given), the cell count was 323 and the inhibition is 9% (inactive).

Regarding `COC(=O)C(C)C1Sc2ccccc2NC1=O` (stereo not given), the inhibition is 3.6% (inactive) and the cell count is 306.

As to `COc1ccc(CC(NC(C)=O)C(=O)NC2CCN(c3nc(C)cc(C)c3C#N)CC2)c(OC)c1` (stereo not given), the inhibition is -7.4% (inactive) and the cell count was found to be 750.

For `Cc1ccc(CS(=O)(=O)CCC(=O)NCC2CCCO2)cc1` (stereo not given), the inhibition was 7% (inactive) and the cell count came to 470.

In the case of `COc1ccccc1-c1nc(C#N)c(N2CCN(c3ccccc3)CC2)o1`, the cell count was 730 and the inhibition was -10.2% (inactive).

Consider `COc1cccc(OCC(O)CN2CCN(CCO)CC2)c1` (stereo not given), for which the cell count is 383 and the inhibition was -1% (inactive).

Turning to `Cc1ccc(C(=O)OCC(=O)c2ccc(Cl)s2)s1`, the inhibition was -24.7% (inactive) and the cell count was determined as 654.

The nature of another assay: reduction of polyQ htt aggregates in cells – imaging, exon1htt(103Q)mCFP cells, high-content imaging, primary screen (AID 483).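 Further: compound exposure lasted 3 days before fixation.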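 On nuclei count: percent of the per-plate median nuclei count of sample wells.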 The settings on record: exon1htt(103Q)mCFP cell line, aggregate imaging, at 2 µM; inhibition of aggregation: stronger effect = higher value; nuclei count: measured here: cell count, toxicity.
With `CCOC(=O)c1c(C)oc2ccc(O)c(CN3CCCCC3)c12`, the nuclei count came out at 102% and the inhibition of aggregation is -42.7% (inactive).

With `ON=C1/C(=N\O)CC2(C/C1=N/O)OCCO2`, the inhibition of aggregation is 22.4% (inactive) and the nuclei count was 69.5%.

On to `CC1CCCCN1CCNC(=O)c1ccc2c(=O)n(CCc3ccccc3)c(=O)[nH]c2c1` (stereo not given), for which the inhibition of aggregation is 12.7% (inactive) and the nuclei count amounted to 91.2%.

Turning to `COc1nc(OC)nc(N2CCC(NC(=O)C(Cc3ccc(C(C)C)cc3)NC(C)=O)CC2)n1` (stereo not given), the nuclei count is 119% and the inhibition of aggregation is -37.6% (inactive).

Turning to `O=C(CN1C(=O)c2cccc3cccc1c23)N1CCN(c2ccccc2)CC1`, the inhibition of aggregation is 2.8% (inactive) and the nuclei count was 108%.

As for `CCCc1cc(-c2n[nH]c(C)c2-c2ccc(C(=O)OCC)o2)c(O)cc1O`, the inhibition of aggregation was -2.2% (inactive) and the nuclei count was found to be 88.5%.

`Cc1ccc(-c2cc(C(=O)NCc3ccc4c(c3)OCO4)no2)cc1`: the nuclei count was 92.9% and the inhibition of aggregation was 8.6% (inactive).

For the compound `CCn1c(SCC(=O)Nc2ccc(C(C)=O)cc2)nc2ccccc21`, the inhibition of aggregation is -7.2% (inactive) and the nuclei count amounted to 101%.

With `CCCCNC(=O)CN(C1CCCCC1)S(C)(=O)=O`, the inhibition of aggregation was -3.6% (inactive) and the nuclei count was found to be 99.8%.

Turning to `C[C@H](NC(=O)OC(C)(C)C)C(=O)NCC1CCC(C(=O)O)CC1` (stereo not given in full), the inhibition of aggregation was 4% (inactive) and the nuclei count turned out to be 103%.

For the compound `c1ccc(-c2cc(-c3nc(-c4ccccn4)no3)c3ccccc3n2)cc1`, the nuclei count is 101% and the inhibition of aggregation is -4.3% (inactive).

As for `Cc1cccc(N2CCN(C(=O)Cn3ccc4ccccc4c3=O)CC2)c1C`, the inhibition of aggregation was 3.8% (inactive) and the nuclei count was 95.6%.

On to `Nc1sccc1C(=O)c1ccccc1`, for which the nuclei count was found to be 110% and the inhibition of aggregation was 5.8% (inactive).

With `COc1ccc(C2=NOC(C(=O)NCc3ccc(F)cc3)C2)cc1OC` (stereo not given), the nuclei count was 2.5% and the inhibition of aggregation is -82.4% (inactive).

For the compound `c1ccc(-c2cn3c4c(sc3n2)CCCC4)cc1`, the nuclei count was determined as 118% and the inhibition of aggregation is 40% (inactive).

As to `COc1ccc(-n2c(COc3ccccc3)nnc2SCc2ccc(C#N)cc2)cc1`, the nuclei count was 56.4% and the inhibition of aggregation was -21% (inactive).

As to `Cc1ccc(Cn2c(C(=O)NCCCN3CCOCC3)cc3sccc32)cc1`, the nuclei count stood at 111% and the inhibition of aggregation was -85.9% (inactive).

On to `Cc1ccc(NC(=O)CS(=O)CC(=O)NCC2CCCO2)cc1` (stereo not given), for which the inhibition of aggregation is 17.5% (inactive) and the nuclei count is 100%.

With `CCN(CC)C(=O)CSc1nc2ccccc2c(=O)n1CCC(=O)NCc1ccc(F)cc1`, the inhibition of aggregation is 15.2% (inactive) and the nuclei count was found to be 108%.

As to `COc1ccccc1N1CCN(c2nc3ccccc3nc2C(C#N)C(=O)OC(C)C)CC1` (stereo not given), the nuclei count amounted to 119% and the inhibition of aggregation was -12.2% (inactive).

For `COc1ccc2cc(C#N)c(NC(C)C)nc2c1`, the nuclei count was found to be 96.4% and the inhibition of aggregation was -25.6% (inactive).

Consider `Cc1nc2ccc(NC(=O)N3CCC(c4ccccc4)C3)cc2nc1C` (stereo not given), for which the inhibition of aggregation is 9.2% (inactive) and the nuclei count amounted to 106%.

For `COc1cc(=O)[nH]c(SCc2c(F)c(F)c(F)c(F)c2F)n1`, the inhibition of aggregation was 6.7% (inactive) and the nuclei count was found to be 87.6%.

Consider `CC(=O)Nc1ccc(S(=O)(=O)N(CC(=O)O)Cc2ccccc2)cc1`, for which the inhibition of aggregation was 4.7% (inactive) and the nuclei count turned out to be 107%.

For `CCOC(=O)c1nnn(-c2nonc2N)c1CN1CCc2ccccc2C1`, the inhibition of aggregation is -11.1% (inactive) and the nuclei count is 80.6%.

Regarding `CCOC(=O)N1CCC(NC(=O)c2ccc3c(c2)N(C)CCS3)CC1`, the nuclei count was found to be 113% and the inhibition of aggregation is 17.8% (inactive).

For `CCOC(=O)c1c(NCc2ccc3c(c2)OCO3)c2ccccc2[nH]c1=O`, the nuclei count is 94.1% and the inhibition of aggregation was 16.6% (inactive).

For `O=S1(=O)Nc2c(ccc3cccnc23)-c2ccccc21`, the nuclei count amounted to 50.8% and the inhibition of aggregation is -31.5% (inactive).

With `COc1ccc(CCN2C(=O)C3C4C=CC(C4)C3C2=O)cc1OC` (stereo not given), the nuclei count came out at 105% and the inhibition of aggregation was 2.1% (inactive).

Regarding `CC(=O)NCCn1ccc2ccccc21`, the nuclei count came out at 93% and the inhibition of aggregation is 17.6% (inactive).

`C=CCn1c(=O)[nH]c2cc(C(=O)N3CCN(c4ccc(C(C)=O)cc4)CC3)ccc2c1=O`: the inhibition of aggregation was 20.3% (inactive) and the nuclei count is 101%.

For `O=C(CSc1nc2ccccc2c(=O)n1CCC(=O)N1CCCCC1)NCc1ccccc1`, the nuclei count was 103% and the inhibition of aggregation was 1% (inactive).

On to `COC(=O)C(F)(F)Sc1c(C)[nH]c2ccccc12`, for which the inhibition of aggregation is 13.7% (inactive) and the nuclei count was found to be 94.7%.

As for `COCCN(C(=O)Cn1nnc2ccccc21)C(C(=O)NC1CCCC1)c1cc(OC)ccc1OC` (stereo not given), the inhibition of aggregation was 7.8% (inactive) and the nuclei count amounted to 105%.

Regarding `COC(=O)C(C)C1Sc2ccccc2NC1=O` (stereo not given), the nuclei count amounted to 89.5% and the inhibition of aggregation is -4.9% (inactive).

As to `COc1ccc(CC(NC(C)=O)C(=O)NC2CCN(c3nc(C)cc(C)c3C#N)CC2)c(OC)c1` (stereo not given), the nuclei count is 121% and the inhibition of aggregation is -12.3% (inactive).

In the case of `Cc1ccc(CS(=O)(=O)CCC(=O)NCC2CCCO2)cc1` (stereo not given), the nuclei count stood at 99.3% and the inhibition of aggregation was 1.1% (inactive).

`COc1ccccc1-c1nc(C#N)c(N2CCN(c3ccccc3)CC2)o1`: the nuclei count is 119% and the inhibition of aggregation was 17% (inactive).

On to `COc1cccc(OCC(O)CN2CCN(CCO)CC2)c1` (stereo not given), for which the inhibition of aggregation was -24.6% (inactive) and the nuclei count is 105%.

`Cc1ccc(C(=O)OCC(=O)c2ccc(Cl)s2)s1`: the nuclei count came to 86% and the inhibition of aggregation was 10.6% (inactive).
